Assay results: PubChem BioAssay (NCATS)
Records with an inconclusive call do not appear. Calls of active or inactive are those of the source. Calls follow the shape of the dose curve; as a rule, active = well fitted inhibition curve with a large enough effect; inconclusive = small, poorly fitted or top-dose-only effect; inactive = flat fitted curve, though single readings scatter.

Legend:
CRL-7250 = normal cell line; test: Cytotoxic Profiling of Annotated Libraries Using Quantitative High-Throughput Screening (AID 1296008); conditions: Five cell lines viability, CellTiter-Glo ATP luminescence, 48-72 h; max response: stronger effect = lower value; as to max response: % is scaled to controls: 0 for no effect and ±100 for the full control effect
In short: (§1)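 Cells exposed to compounds for 48 or 72 hr at 37 degrees Celsius. Viability read as ATP-coupled luminescence with CellTiter-Glo after 10 min at room temperature.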

HEK293 = test: as above; conditions: Five cell lines viability, CellTiter-Glo ATP luminescence, 48-72 h; max response: stronger effect = lower value
In short: as §1

HaCat [1] = test: as above; conditions: Five cell lines viability, CellTiter-Glo ATP luminescence, 48-72 h; max response: stronger effect = lower value
In short: as §1

KB-3-1 = test: as above; conditions: Five cell lines viability, CellTiter-Glo ATP luminescence, 48-72 h; max response: stronger effect = lower value
In short: as §1

NIH3T3 = test: as above; conditions: Five cell lines viability, CellTiter-Glo ATP luminescence, 48-72 h; max response: stronger effect = lower value
In short: as §1

HACAT [2] = test: qHTS assay to identify novel small-molecules to repurpose for Merkel cell carcinoma treatment (AID 1296009); conditions: MCC and control cell lines, CellTiter-Glo viability, 72 h; at 44.8 µM (top of the series) unless noted
In short: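 CellTiter-Glo luminescence after 72 hr compound exposure at 37 degree celsius gave cell viability. Libraries NPC and MIPE were run as 8- and 11-point dose responses; RLUs normalized to DMSO (negative) and no-cell (cytotoxicity) controls.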

Measured: max response
Also: nearly all actives have a fitted effect of over 60% in size.

Cc1occc(=O)c1O[C@@H]1O[C@H](CO[C@@H]2OC[C@](O)(CO)[C@H]2O)[C@@H](O)[C@H](O)[C@H]1O
inactive: CRL-7250 | HEK293 0.165% | HaCat [1] | KB-3-1 | NIH3T3 1.4% | HACAT [2] inactive [at 17.4 µM]

COC(O)(CC(C)C)C1Oc2cc(C)[nH]c(=O)c2O1 (configuration not stated)
inactive: CRL-7250 | HEK293 0.893% | HaCat [1] | KB-3-1 6.46% | NIH3T3 3.8% | HACAT [2]

CC1CCC2C(C)(C)C(O)C(O)CC2(C)C12Cc1c(O)cc(CO)c(C=O)c1O2 (configuration not stated)
inactive: CRL-7250 1.89% | HEK293 -2.44% | HaCat [1] | KB-3-1 2.63% | NIH3T3 0.788% | HACAT [2] inactive [at 17.4 µM]

CCCC(C(=O)O)c1c(C)nc2ccc(Cl)cc2c1-c1ccccc1 (configuration not stated)
inactive: CRL-7250 3.26% | HEK293 -5.83% | HaCat [1] | KB-3-1 2.25% | NIH3T3 1.27% | HACAT [2]

C[C@@H]1O[C@@H](O[C@H]2[C@H](O)[C@@H](O)[C@H](OC[C@H]3O[C@@H](OC(=O)[C@]45CCC(C)(C)C[C@H]4C4=CCC6[C@@]7(C)C[C@@H](O)[C@H](O)[C@@](C)(CO)C7[C@H](O)C[C@@]6(C)[C@]4(C)CC5)[C@H](O)[C@@H](O)[C@@H]3O)O[C@@H]2CO)[C@H](O)[C@H](O)[C@H]1O (some centres not stated)
inactive: CRL-7250 | HEK293 -10.1% | HaCat [1] | KB-3-1 | NIH3T3 -2.14% | HACAT [2] inactive [at 9.27 µM]

CCCCC(=O)N1c2ccccc2NC2=C(C(=O)CCC2)C1c1ccccc1Cl (configuration not stated)
inactive: CRL-7250 | HEK293 -3.83% | HaCat [1] | KB-3-1 6.63% | NIH3T3 -4.77% | HACAT [2]

CC1(C)CC[C@]2(C(=O)OC3OC(CO)C(O)C(O)C3O)CC[C@]3(C)C(=CCC4[C@@]5(C)C[C@@H](O)[C@H](OC6OC(C(=O)O)C(O)C(O)C6O)C(C)(C)C5CC[C@]43C)[C@@H]2C1 (some centres not stated)
inactive: CRL-7250 2.21% | HEK293 3.34% | HaCat [1] | KB-3-1 7.37% | NIH3T3 -4.63% | HACAT [2] inactive [at 9.27 µM]

CC(CC(C)O[C@@H]1O[C@H](CO)[C@@H](O)[C@H](O)[C@H]1O)OC(=O)/C=C/c1ccc(O)cc1 (some centres not stated)
inactive: CRL-7250 2.71% | HEK293 -1.24% | HaCat [1] | KB-3-1 | NIH3T3 3.43% | HACAT [2] inactive [at 17.4 µM]

Cc1cccc(NC(=O)CN2CCC(c3ccccn3)CC2)c1
inactive: CRL-7250 | HEK293 -3.86% | HaCat [1] | KB-3-1 -2.52% | NIH3T3 4.5% | HACAT [2]

O=C(OCC1=CC(Cl)C(O)C(OC(=O)c2ccccc2)C1O)c1ccccc1 (configuration not stated)
inactive: CRL-7250 2.93% | HEK293 -7.58% | HaCat [1] | KB-3-1 | NIH3T3 1.71% | HACAT [2] inactive [at 17.4 µM]

C[C@@H](c1ccccc1)N(C(N)=NC#N)c1cccc2ncccc12
inactive: CRL-7250 | HEK293 0.131% | HaCat [1] | KB-3-1 | NIH3T3 3.53% | HACAT [2]

CC/C=C\C(O)C(O)C1=C(C)C(=O)C2(O1)C(=O)NC(OC)(C(=O)c1ccccc1)C2O (configuration not stated)
inactive: CRL-7250 | HEK293 -0.178% | HaCat [1] | KB-3-1 7.12% | NIH3T3 -1.62% | HACAT [2] inactive [at 17.4 µM]

COC(=O)C1=COC(OC2OC(CO)C(O)C(O)C2O)C2C(COC(=O)/C=C/c3ccc(O)cc3)C(O)C(O)C12 (configuration not stated)
inactive: CRL-7250 | HEK293 0.595% | HaCat [1] | KB-3-1 | NIH3T3 -5.08% | HACAT [2] inactive [at 17.4 µM]

OC[C@H]1O[C@@H](Oc2cc(O)cc(-c3cc4ccc(O[C@@H]5O[C@H](CO)[C@@H](O)[C@H](O)[C@H]5O)cc4o3)c2)[C@H](O)[C@@H](O)[C@@H]1O
inactive: CRL-7250 -9.86% | HEK293 -2.42% | HaCat [1] | KB-3-1 0.0792% | NIH3T3 -3.34% | HACAT [2] inactive [at 17.4 µM]

C[C@@H]1O[C@@H](O[C@H]2[C@H](O[C@H]3[C@H](O[C@H]4CC[C@@]5(C)C(CC[C@]6(C)C5CC=C5[C@@H]7CC(C)(C)C[C@@H](O)[C@]7(C)CC[C@]56C)C4(C)C)O[C@H](C(=O)O)[C@@H](O)[C@@H]3O)O[C@H](C(=O)O)[C@H](O)[C@@H]2O)[C@H](O)[C@H](O)[C@H]1O (some centres not stated)
inactive: CRL-7250 -7.66% | HEK293 -8.11% | HaCat [1] | KB-3-1 | NIH3T3 0.708% | HACAT [2] inactive [at 9.27 µM]

CC(CC12CCCN1C(=O)C1CCCN1C2=O)OC(N)=O (configuration not stated)
inactive: CRL-7250 | HEK293 2.01% | HaCat [1] | KB-3-1 4.48% | NIH3T3 4.31% | HACAT [2]

CC(C)C1NC(=O)C(CC2(O)c3ccccc3N3C(=O)C(Cc4ccccc4)NC32)NC1=O (configuration not stated)
inactive: CRL-7250 | HEK293 -4.45% | HaCat [1] | KB-3-1 | NIH3T3 | HACAT [2] inactive [at 17.4 µM]
